Data taken from PubChem BioAssay (Tox21).
Values joined by “and” are separate entries in the source; they are usually repeats but may differ in a detail not shown here. Equal values may be shown once. Records with an inconclusive call do not appear. A call without a number means that no potency is given here. Some compounds were tested as several samples or in several runs, with calls that do not always agree. Active and inactive are the calls of the source. Unless noted, calls come from the whole dose curve; as a rule, active = well fitted curve in the direction sought with a large enough effect in the repeat runs; inconclusive = weak or mixed curves; inactive = no such curve, though single readings can be large; an effect the other way counts as inactive or inconclusive.

Key:
[1] = qHTS assay to identify small molecule agonists of the estrogen receptor alpha (ER-alpha) signaling pathway in the presence of an antagonist - cell viability counter screen (AID 1259386);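 note: series mostly up to about 92 µM; cells exposed to compounds for 22 h at 37 °C before the viability read; nearly all actives have a fitted effect of over 30% in size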
How it was run: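 ICI-182,780 at 10.0nM final accompanies the compound titration (15 concentrations, 22hr, 37C) on VM7Luc4E2 cells. The CellTiter-Fluor fluorescence readout runs in the same wells as the luciferase assay.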

[2] = molecular target: Progesterone receptor (Homo sapiens) (UniProt P06401); experiment: qHTS assay to identify small molecule agonists of the progesterone receptor (PR) signaling pathway (AID 1346784; calls by dose curve; note: nearly all actives have a fitted effect of over 30% in size)
Sequence of Progesterone receptor (Homo sapiens) (P06401 whole entry, looked up): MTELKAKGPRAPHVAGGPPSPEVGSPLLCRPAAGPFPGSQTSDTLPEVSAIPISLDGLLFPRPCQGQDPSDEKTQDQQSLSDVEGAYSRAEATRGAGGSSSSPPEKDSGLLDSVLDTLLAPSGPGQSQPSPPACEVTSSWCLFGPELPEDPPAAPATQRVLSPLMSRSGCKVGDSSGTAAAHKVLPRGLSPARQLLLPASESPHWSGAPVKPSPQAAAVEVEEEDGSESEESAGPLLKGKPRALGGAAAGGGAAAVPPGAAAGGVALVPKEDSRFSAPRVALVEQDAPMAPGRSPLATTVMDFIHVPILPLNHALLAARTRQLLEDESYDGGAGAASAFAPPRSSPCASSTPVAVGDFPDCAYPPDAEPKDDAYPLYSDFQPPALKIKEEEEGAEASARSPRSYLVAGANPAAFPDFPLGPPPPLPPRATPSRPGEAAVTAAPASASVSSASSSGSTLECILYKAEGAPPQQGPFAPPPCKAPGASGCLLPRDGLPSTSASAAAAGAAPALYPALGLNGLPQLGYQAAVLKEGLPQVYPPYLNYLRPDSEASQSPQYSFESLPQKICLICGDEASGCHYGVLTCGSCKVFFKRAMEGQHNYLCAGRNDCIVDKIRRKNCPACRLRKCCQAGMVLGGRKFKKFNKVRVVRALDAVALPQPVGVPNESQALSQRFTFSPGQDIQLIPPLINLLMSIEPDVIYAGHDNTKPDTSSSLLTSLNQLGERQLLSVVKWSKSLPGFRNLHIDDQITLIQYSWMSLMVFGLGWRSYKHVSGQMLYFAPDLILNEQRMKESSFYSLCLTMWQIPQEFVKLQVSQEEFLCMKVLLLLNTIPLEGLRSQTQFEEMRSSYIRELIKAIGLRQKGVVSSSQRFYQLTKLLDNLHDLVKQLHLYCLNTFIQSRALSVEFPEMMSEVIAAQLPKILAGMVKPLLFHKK
How it was run: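 Using charcoal-stripped serum (2%) to limit endogenous steroids, PR-UAS-bla HEK 293T cells received compounds for 16 hr at 37C after 6 hr plating; beta-lactamase FRET fluorescence was recorded following 2 hr substrate loading at room temperature.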

[3] = molecular target: Progesterone receptor (Homo sapiens) (UniProt P06401); experiment: qHTS assay to identify small molecule antagonists of the progesterone receptor (PR) signaling pathway (AID 1346795; active = well fitted inhibition curve with a large enough effect in the signal ratio in the repeat runs, not every such curve was filed as active; the % refers to the signal ratio)
How it was run: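 Inhibition of R5020-induced (1 nM final) beta-lactamase reporter signal in PR-UAS-bla HEK293T cells was scored by FRET fluorescence after overnight (16 hr) compound treatment.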

[4] = qHTS assay to identify small molecule antagonists of the progesterone receptor (PR) signaling pathway - cell viability counter screen (AID 1346798); note: series mostly up to about 92 µM; nearly all actives have a fitted effect of over 50% in size
How it was run: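 ATP content as viability readout: CellTiter-Glo luminescence, 30 min room temperature, in PR-UAS-bla HEK293T cells after 16 hr compound/R5020 treatment at 37C and 5% CO2.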

[5] = qHTS assay to identify small molecule agonists of the progesterone receptor (PR) signaling pathway - cell viability counter screen (AID 1346799; calls by dose curve; note: nearly all actives have a fitted effect of over 45% in size)
How it was run: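 Cytotoxicity in PR-bla HEK293T cells: 16 h compound, 37C; CellTiter-Glo added post-FRET read; luminescence after 30 min RT.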

[6] = qHTS assay to identify small molecule agonists of the TGF-beta/Smad signaling pathway - cell viability counter screen (AID 1346829); note: top concentration of the series differs between compounds; nearly all actives have a fitted effect of over 45% in size
How it was run: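 Compound-treated SBE-bla HEK 293T cells (5 hr, 37 C) were assessed for viability with CellTiter-Glo in parallel with the reporter read.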

[7] = qHTS assay to identify small molecule agonists of the TGF-beta/Smad signaling pathway (AID 1346859; active = well fitted activation curve with a large enough effect in the signal ratio in the repeat runs, not every such curve was filed as active; the % refers to the signal ratio; note: series mostly up to about 77 µM)
How it was run: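 Stable Smad binding element-beta-lactamase HEK 293T cells; 5 hr compound exposure at 37 C under 5% CO2; 2 hr room-temperature substrate step; fluorescence excited at 405 nm, collected at 460 nm and 530 nm.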

[8] = molecular target: Thyrotropin-releasing hormone receptor (Homo sapiens) (UniProt P34981); experiment: qHTS assay to identify small molecule antagonists of the thyrotropin-releasing hormone receptor (TRHR) signaling pathway (AID 1346877; active = well fitted inhibition curve with a large enough effect in the repeat runs, not every such curve was filed as active; note: potency is the fitted concentration of half-maximal effect)
Sequence of Thyrotropin-releasing hormone receptor (Homo sapiens) (P34981 whole entry, looked up): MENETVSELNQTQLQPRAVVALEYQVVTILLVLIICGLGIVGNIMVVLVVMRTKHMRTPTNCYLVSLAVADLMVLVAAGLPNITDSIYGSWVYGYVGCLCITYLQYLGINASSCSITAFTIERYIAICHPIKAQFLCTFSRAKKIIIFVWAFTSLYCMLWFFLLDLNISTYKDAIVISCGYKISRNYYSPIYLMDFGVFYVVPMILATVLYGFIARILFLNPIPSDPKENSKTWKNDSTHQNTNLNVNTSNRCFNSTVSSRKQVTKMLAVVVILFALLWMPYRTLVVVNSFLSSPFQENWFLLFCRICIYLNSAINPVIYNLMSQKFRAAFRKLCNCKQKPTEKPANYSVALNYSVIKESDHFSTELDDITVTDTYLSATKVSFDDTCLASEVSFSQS
How it was run: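 Screening used HEK293 cells engineered with TRHR, with a brief 5 min room-temperature compound exposure preceding addition of TRH to 1 nM. The read-out was kinetic calcium-dye fluorescence, concentration-response from 15 doses in triplicate.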

[9] = molecular target: Thyrotropin-releasing hormone receptor (Homo sapiens) (UniProt P34981); experiment: qHTS assay to identify small molecule agonists of the thyrotropin-releasing hormone receptor (TRHR) signaling pathway (AID 1346891; calls by dose curve;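 note: HEK293 cells expressing TRHR with calcium dye readout; series mostly up to about 58 µM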)
How it was run: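 In 1536-format, 1500 TRHR-Hek293 cells per well grew 18 h, took up calcium dye for 2 h at 37 °C, received compound, and were read kinetically; 15-point titrations, triplicates.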

[10] = Caspase-3/7 induction in HepG2 cells by small molecules, qHTS assay (AID 1346978); note: nearly all actives have a fitted effect of over 15% in size
How it was run: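 Caspase-3/7 induction was measured by Caspase-Glo 3/7 luminescence (30 min, room temperature) after a 17 hr compound exposure of wild-type HepG2 cells seeded at 2,000 per well and pre-incubated 5 hr.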

[11] = Caspase-3/7 induction in CHO-K1 cells by small molecules, qHTS cell viability counter screen (AID 1346979); note: nearly all actives have a fitted effect of over 35% in size; note: potency is the fitted concentration of half-maximal effect
How it was run: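 To flag cytotoxic compounds, treated CHO-K1 wild-type cells were given CellTiter-Fluor at 16hr and read fluorescently after 1hr at 37C; the caspase-3/7 luminescence was measured in these same wells.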

[12] = Caspase-3/7 induction in CHO-K1 cells by small molecules, qHTS assay (AID 1346980); note: nearly all actives have a fitted effect of over 15% in size
How it was run: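 Luminescent Caspase-Glo 3/7 read (30min, room temperature) quantified apoptosis induction. Cells were wild-type CHO-K1, treated with compound for 17hr at 37 C and 5% CO2.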

[13] = molecular target: Nuclear receptor subfamily 1 group I member 2 (Homo sapiens) (UniProt O75469); experiment: Human pregnane X receptor (PXR) small molecule agonists, qHTS assay (AID 1346982); note: nearly all actives have a fitted effect of over 35% in size; note: potency is the fitted concentration of half-maximal effect
Sequence of Nuclear receptor subfamily 1 group I member 2 (Homo sapiens) (O75469 whole entry, looked up): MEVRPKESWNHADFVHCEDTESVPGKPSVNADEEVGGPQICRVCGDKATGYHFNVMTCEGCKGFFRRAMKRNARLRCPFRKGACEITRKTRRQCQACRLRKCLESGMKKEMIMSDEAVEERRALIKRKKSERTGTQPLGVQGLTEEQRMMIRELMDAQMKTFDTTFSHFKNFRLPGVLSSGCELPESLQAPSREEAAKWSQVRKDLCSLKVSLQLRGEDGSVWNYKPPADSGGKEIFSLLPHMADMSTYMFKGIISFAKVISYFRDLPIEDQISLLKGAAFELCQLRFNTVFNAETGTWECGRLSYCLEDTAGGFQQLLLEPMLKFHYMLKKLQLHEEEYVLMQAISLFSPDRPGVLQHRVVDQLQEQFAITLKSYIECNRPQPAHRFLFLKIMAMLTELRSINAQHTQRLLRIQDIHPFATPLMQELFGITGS
How it was run: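 We seeded PXR-Luc HepG2 cells in assay medium containing 5% charcoal-stripped FBS, added compounds 5 hr later, incubated 24 hr, and read luminescence with ONE-Glo reagent.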

[14] = qHTS assay to identify small molecule antagonists of the TGF-beta/Smad signaling pathway - cell viability counter screen (AID 1346824); note: nearly all actives have a fitted effect of over 50% in size
How it was run: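 Cytotoxicity counter-screen run in the same wells as the beta-lactamase Smad reporter read: CellTiter-Glo luminescence after 30 min at room temperature. HEK 293T SBE-bla cells had 5 hr compound exposure at 37 C with TGF-beta1 (0.25 ng/mL stock).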

[15] = Human pregnane X receptor (PXR) small molecule agonists, qHTS cell viability counter screen (AID 1346977); note: nearly all actives have a fitted effect of over 50% in size
How it was run: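 Readout is CellTiter-Fluor fluorescence from PXR-Luc HepG2 cells. Plated cells rested 5hr, then were treated with compounds for 24hr at 37C and 5% CO2, with reagent present during the last hour.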

[16] = Caspase-3/7 induction in HepG2 cells by small molecules, qHTS cell viability counter screen (AID 1346981); note: series mostly up to about 92 µM; nearly all actives have a fitted effect of over 30% in size
How it was run: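 Multiplexed with the caspase-3/7 assay: HepG2 cells, 16 hr compound treatment, CellTiter-Fluor viability detection by fluorescence.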

[17] = molecular target: Cytochrome P450 2D6 (Homo sapiens) (UniProt P10635); experiment: Cytochrome P450 Family 2 Subfamily D Member 6 (CYP2D6) small molecule antagonists: luciferase reporter qHTS assay (AID 1671196); note: series mostly up to about 120 µM; nearly all actives have a fitted effect of over 50% in size
Sequence of Cytochrome P450 2D6 (Homo sapiens) (P10635 whole entry, looked up): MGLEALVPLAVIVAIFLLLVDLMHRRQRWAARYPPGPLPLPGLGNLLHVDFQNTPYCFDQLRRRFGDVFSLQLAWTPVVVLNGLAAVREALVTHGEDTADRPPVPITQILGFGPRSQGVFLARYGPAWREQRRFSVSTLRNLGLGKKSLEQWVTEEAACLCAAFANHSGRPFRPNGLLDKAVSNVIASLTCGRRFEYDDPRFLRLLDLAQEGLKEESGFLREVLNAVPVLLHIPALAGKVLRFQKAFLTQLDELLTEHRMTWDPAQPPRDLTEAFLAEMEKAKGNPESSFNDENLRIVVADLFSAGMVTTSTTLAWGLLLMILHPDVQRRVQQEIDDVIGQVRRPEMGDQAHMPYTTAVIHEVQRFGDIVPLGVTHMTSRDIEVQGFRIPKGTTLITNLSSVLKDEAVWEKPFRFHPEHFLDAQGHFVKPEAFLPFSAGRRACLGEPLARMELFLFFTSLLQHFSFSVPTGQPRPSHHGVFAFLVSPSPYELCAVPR
How it was run: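 Luminescence (RLU), read 20 min after detection reagent, indicated CYP2D6 conversion of proluciferin to luciferin during a 1 h NADPH-dependent reaction at room temperature.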

[18] = molecular target: Nuclear receptor subfamily 1 group I member 2 (Homo sapiens) (UniProt O75469); experiment: CYP3A4 induction through human pregnane X receptor (PXR) by small molecules, qHTS assay (AID 1346984); note: nearly all actives have a fitted effect of over 40% in size
How it was run: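 qHTS, concentration-response format: HepG2 DPX-2 line, PXR/CYP3A4-luc. Exposure 24 h, 37C. Substrate Luciferin-IPA 3uM final, 3 h. Detection One-Glo, 30 min RT.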

[19] = molecular target: Nuclear receptor subfamily 1 group I member 2 (Homo sapiens) (UniProt O75469); experiment: Human pregnane X receptor (PXR) activation by small molecules, qHTS assay (AID 1346985); note: nearly all actives have a fitted effect of over 40% in size
How it was run: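 DPX-2 cells (HepG2 co-transfected with a PXR response element and a CYP3A4-promoter luciferase construct) were seeded at 2,000 per well, rested 5 hr at 37C, then exposed to DMSO-dissolved compounds for 24 hr. Activation was read as luciferase luminescence.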

Row | Compound | Potency [1] | Potency [2] | Potency [3] | Potency [4] | Potency [5] | Potency [6] | Potency [7] | Potency [8] | outcome [9] | Potency [10] | Potency [11] | Potency [12] | Potency [13] | Potency [14] | Potency [15] | Potency [16] | Potency [17] | Potency [18] | Potency [19]
1 | C/C=C/C=C/COC(=O)C(C)C | inactive | inactive | inactive | inactive | inactive | inactive | inactive | inactive | inactive | inactive | 54.5 µM (active) | inactive | 43.3 µM (active) | – | – | – | – | – | –
2 | COC(=O)c1ccccc1C | inactive | inactive | inactive | inactive | inactive | inactive | inactive | – | – | inactive | – | inactive | inactive | inactive | inactive | inactive | inactive | – | –
3 | O=C1c2ccccc2C(=O)N1SC1CCCCC1 | inactive | inactive | inactive | inactive | inactive | inactive | inactive | 30.1 µM (active) and inactive | inactive | inactive | 54.4 µM (active) and 43.3 µM (active) | inactive | inactive | – | inactive | inactive | – | – | –
4 | CCCc1ccc(OCC(=O)N2CCN(C(=O)COc3ccc(CCC)cc3OC)CC2)c(OC)c1 | inactive | inactive | inactive | inactive | inactive | inactive | inactive | inactive | inactive | inactive | inactive | inactive | 4.22 µM (active) | – | inactive | inactive | inactive | – | –
5 | C=CC(C)(CCC=C(C)C)OC=O (centres undefined) | inactive | inactive | inactive | inactive | inactive | inactive | inactive | – | – | inactive | inactive | inactive | inactive | inactive | inactive | inactive | inactive | – | –
6 | Cc1cc(C(C)(C)C)cc(C)c1CC1=NCCN1 | inactive | inactive | inactive | inactive | inactive | inactive | inactive | – | – | inactive | inactive | inactive | inactive | inactive | – | inactive | – | inactive | inactive
7 | CC1(C)CC(O)CC(C)(C)N1 | inactive | inactive | inactive | inactive | inactive | inactive | inactive | inactive | inactive | inactive | inactive | inactive | 55.5 µM (active) | – | inactive | inactive | – | – | –
8 | Cc1c(F)c(N2CCNC(C)C2)cc2c1c(=O)c(C(=O)O)cn2C1CC1 (centres undefined) | inactive | inactive | inactive | inactive | inactive | inactive | – | – | – | inactive | – | inactive | inactive | inactive | inactive | inactive | inactive | inactive | inactive
9 | CCCCCC/C=C\CCCCCCCC(=O)O | inactive | inactive | inactive | inactive | inactive | inactive | inactive | inactive | – | inactive | – | inactive | inactive | inactive | inactive | inactive | inactive | – | –
10 | O[C@@H]([C@H](O)[C@H](O)CBr)[C@H](O)CBr | inactive | inactive | inactive | inactive | inactive | inactive | inactive | – | – | inactive | inactive | inactive | inactive | inactive | inactive | inactive | inactive | inactive | inactive
11 | COC(C)=O | inactive | inactive | inactive | – | inactive | inactive | inactive | – | – | inactive | inactive | inactive | inactive | inactive | inactive | inactive | – | – | –
12 | CN(C)CCN1CCN(c2cccc(Cl)c2)C1=O | inactive | inactive | inactive | inactive | – | inactive | inactive | inactive | inactive | inactive | inactive | inactive | inactive | inactive | inactive | inactive | – | – | –
13 | CCCCCCCCCCCC(=O)OCC(C)OC(=O)CCCCC(=O)O (centres undefined) | inactive | inactive | inactive | – | inactive | inactive | inactive | inactive | inactive | inactive | inactive | inactive | inactive | inactive | inactive | inactive | inactive | – | –
